Laboratory results taken from paper PMC4336329 (PLoS ONE, 2015).
The whole screen tested about 310,000 compounds, of which about 14,000 (4.5%) showed an effect of 50% or more. The effect is printed as a negative number. Shown is part of a subset that was picked to be rich in strong results.

What follows are molecules tested against human ether-à-go-go-related gene (hERG) potassium channel (human, UniProt Q12809) (assay: primary screen, population patch clamp on CHO cells stably expressing hERG; higher = less effect of the substance).
Chain of human ether-à-go-go-related gene (hERG) potassium channel (Q12809 whole entry, looked up): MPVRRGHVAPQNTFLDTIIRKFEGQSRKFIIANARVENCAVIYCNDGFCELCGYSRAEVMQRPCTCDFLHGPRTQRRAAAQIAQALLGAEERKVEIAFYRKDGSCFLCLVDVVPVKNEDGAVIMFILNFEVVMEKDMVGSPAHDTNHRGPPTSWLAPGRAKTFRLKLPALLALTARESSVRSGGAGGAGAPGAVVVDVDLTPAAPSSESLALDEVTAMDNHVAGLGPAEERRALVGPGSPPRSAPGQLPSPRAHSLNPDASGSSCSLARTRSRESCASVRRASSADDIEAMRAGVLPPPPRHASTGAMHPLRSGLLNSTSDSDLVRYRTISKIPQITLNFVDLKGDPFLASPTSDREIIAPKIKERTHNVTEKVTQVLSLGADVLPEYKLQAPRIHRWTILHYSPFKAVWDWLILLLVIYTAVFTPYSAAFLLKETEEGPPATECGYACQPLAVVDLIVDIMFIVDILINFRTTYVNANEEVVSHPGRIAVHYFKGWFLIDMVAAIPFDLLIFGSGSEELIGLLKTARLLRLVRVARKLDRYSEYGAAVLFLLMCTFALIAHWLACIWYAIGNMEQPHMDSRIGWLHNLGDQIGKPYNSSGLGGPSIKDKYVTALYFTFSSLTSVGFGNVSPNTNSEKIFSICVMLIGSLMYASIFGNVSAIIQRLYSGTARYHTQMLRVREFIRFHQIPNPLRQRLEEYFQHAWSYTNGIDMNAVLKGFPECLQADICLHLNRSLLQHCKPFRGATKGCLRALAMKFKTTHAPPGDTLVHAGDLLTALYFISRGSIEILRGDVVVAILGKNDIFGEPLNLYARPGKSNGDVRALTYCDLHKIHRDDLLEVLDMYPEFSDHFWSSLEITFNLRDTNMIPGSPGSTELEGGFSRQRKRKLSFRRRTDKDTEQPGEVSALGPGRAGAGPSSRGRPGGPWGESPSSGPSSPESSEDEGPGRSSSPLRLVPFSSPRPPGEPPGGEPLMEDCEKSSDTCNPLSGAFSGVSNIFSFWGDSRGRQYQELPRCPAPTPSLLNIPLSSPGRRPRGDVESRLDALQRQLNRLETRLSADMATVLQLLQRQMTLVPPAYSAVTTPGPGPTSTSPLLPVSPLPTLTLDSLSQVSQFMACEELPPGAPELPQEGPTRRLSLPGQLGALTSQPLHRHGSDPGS
Description: Briefly, Chinese hamster ovary (CHO) cells stably expressing the hERG channel were dislodged from tissue culture flasks and dispensed into PPC plates. […] During the recording, background leak currents were estimated by a 100 ms step to -80 mV from an initial holding potential of -70 mV and subtracted from the subsequent current measurement. The campaign was conducted in two phases using slight differences in recording protocol. In the first phase, the initial voltage pulse used a 100 ms step to -30 mV from a holding potential of -70 mV, a 2 s conditioning step to +25 mV, and a 2 s test step to -30 mV. During the second phase of the screen, the potential during the conditioning step was raised to +45 mV. In both phases of the campaign, a secondary voltage pulse was applied using the same parameters as the second phase initial pulse. The initial and secondary pulses were applied in the absence of compound, and upon application of 1 μM and 10 μM test concentrations. […]
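Further: peak tail current of the secondary pulse compared with the same well before compound.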

| Compound | hERG current change (%, negative = inhibition) at 10uM |
| --- | --- |
| CCCC(c1nnnn1C(C)(C)CC)N1CCN(C(=O)c2ccco2)CC1.Cl (centres unmarked) | -54% |
| O=C(O)c1ccc(N2C(=O)c3cccnc3C2=O)cc1 | 16.9% |
| CC1CCN(c2ccc3nnc(CCC(=O)Nc4ccc(F)cc4)n3n2)CC1 | -39.6% |
| CCn1ncc(/C=C/C(=O)c2ccccc2)c1C | 5.83% |
| COc1ccc(-n2cnnc2SCC(=O)Nc2cccc(S(=O)(=O)N3CCCCC3)c2)cc1 | -18.5% |
| CC(CNC(=O)C(C)C)NC(=O)C(C)C (centres unmarked) | 7.92% |
| Cc1cccc(OCCCn2c(CO)nc3ccccc32)c1 | -32.3% |
| Cc1cccc(NC(=O)[C@H](NC(=O)[C@@H]2Cc3ccccc3CN2)c2ccccc2)c1 | -54.4% |
| O=[N+]([O-])c1cc(CN2CCC(O)CC2)ccc1Cl | 9.08% |
| COc1ccc(C2=Nc3cccc4cccc(c34)N2)cc1 | 9.66% |
| CCn1nc(C)cc1C(=O)N1CCc2c([nH]c3ccccc23)C1c1cc(F)ccc1F (centres unmarked) | -1.16% |
| CC(=O)Nc1cccc(OCc2cnc(Cl)s2)c1 | 11.4% |
| CC(C)NC(=O)C1CCN(C2CCN(Cc3ccc4cccc(F)c4n3)CC2)CC1 | -38.6% |
| O=C(CN1CCN(Cc2cccc(F)c2)CC1)NCc1ccccc1 | -10.4% |
| O=C(CSc1nnc(SCc2ccc(Cl)cc2)s1)c1ccc2c(c1)OCO2 | 9.81% |
| O=C(CN1CCCCC1)N/N=C/c1ccc(Cl)cc1Cl | -39.1% |
| COc1ccc(/C=C/C(=O)Oc2cccc(/C=N/NC(=O)COc3c(C)cccc3C)c2)cc1 | 11.8% |
| Cc1ccc(S(=O)(=O)Nc2ccc(C(=O)NCc3ccccn3)cc2)cc1 | -7.17% |
| COc1ccc(N2CCN(C(=O)CCNC(=O)Cn3ccc4ccccc4c3=O)CC2)cc1 | -8.61% |
| CCN(C(=O)c1ccccc1F)c1nc(-c2ccc(OC)cc2)cs1 | 22.8% |
| Cc1ccc(S(=O)(=O)N/N=c2\oc3ccccc3cc2C(=O)Nc2cccc(C)c2)cc1 | -68.1% |
| CCOc1ccc(OCC(O)CNC2CCN(Cc3ccccc3)CC2)cc1.O=C(O)C(=O)O (centres unmarked) | -62.8% |

| Compound | hERG current change (%, negative = inhibition) at 10uM |
| --- | --- |
| COc1ccc(C(=O)C(CCCCC(CN(C)C)C(=O)c2ccc(OC)cc2)CN(C)C)cc1.Cl (centres unmarked) | -2.07% |
| Cl.c1ccc(CCCN2CCN(CCOC(c3ccccc3)c3ccccc3)CC2)cc1 | -71.8% |
| O=C(Nc1cc(C(F)(F)F)ccc1N1CCOCC1)c1cn2ccccc2n1 | -2.98% |
| COc1ccccc1C(=O)Nc1ccnn1C1CCN(Cc2cnn(C)c2)CC1 | -55.6% |
| COc1ccc(-c2nc(CSCC(=O)N3CCC(C(N)=O)CC3)c(C)o2)cc1OC | -0.184% |
| Cc1nn2c(-c3cccc(NC(=O)CSc4nc5ccccc5o4)c3)nnc2c2ccccc12 | -70.8% |
| COc1ccccc1N1CCN(CC(O)COc2ccc(C)cc2C)CC1.Cl (centres unmarked) | -73.1% |
| COC(=O)c1ccc([C@H]2CC(=O)O2)cc1 | 1.35% |
| CCc1cccc(C)c1NC(=O)COC(=O)c1ccc2c(c1)S(=O)(=O)c1ccccc1C2=O | -0.0165% |
| O=C(CCCN1C(=O)c2ccccc2C1=O)N1CCc2ccccc2C1 | -27.2% |
| N#Cc1c(Oc2ccc3ccccc3c2)sc(C(=O)c2ccccc2)c1N | 11.1% |
| Cc1ccc(-n2nc3c(c2NC(=O)c2ccc(OC(C)C)cc2)CS(=O)C3)cc1 (centres unmarked) | -12.8% |
| CC(=O)c1cccc(NC(=O)/C(=C\c2cccnc2)NC(=O)c2ccco2)c1 | -10.6% |
| CCc1ccc(CN(C)CC(=O)Nc2sccc2C#N)cc1 | -16.4% |
| CCc1cc(=O)oc2cc(C)cc(OC(C)C(=O)NC3CCN(Cc4ccccc4)CC3)c12 (centres unmarked) | -32.8% |
| NS(=O)(=O)c1ccc(OC(=O)CNC(=O)OCc2ccccc2)cc1 | 11% |
| CCOc1ccccc1NC(=O)C(c1ccccc1)N1CCN(C(=O)c2ccco2)CC1 (centres unmarked) | -57.7% |
| CC(Cc1ccccc1)NCC(=O)Nc1cc(N(C)C)nc2ccccc12.O=C(O)C(=O)O (centres unmarked) | -77.1% |
| CN(CCNC(=O)CN1CCN(Cc2ccccc2Cl)C1=O)Cc1ccccc1 | -30.4% |
| O=C(CSc1ccc2nnc(CCNC(=O)c3ccccc3)n2n1)NCc1ccccc1 | -8.24% |
| Cc1ccccc1C(=O)NCCN1CCOCC1.Cl | 6.78% |
| CS(=O)(=O)N1CCN(Cc2ccc([N+](=O)[O-])cc2)CC1 | -23.6% |
